# Assay results taken from ChEMBL document CHEMBL3988442, “University of Dundee, Small-Polar-MMV Screening Library” (2021).
# Among all 69,000 compounds or so, about 950 (1.4%) showed an effect of 50% or more. This excerpt belongs to a sample that is enriched for strong results.
# Test system: Mycobacterium tuberculosis
# Experiment: Cornell M. t heat shock assay; also: in the data most compounds retested in dose-response had high values
# Type: functional, organism-based
# Design: dose or concentration left out as unconfirmed
row,SMILES,Percent Effect [%]
1,COCCNC(=O)Cn1c(-c2cccc(Cl)c2)nc(C)c(CCO)c1=O,68.55
2,COc1ccccc1C1CCN(c2ccc3cc[nH]c3n2)CC1,-1.592
3,COc1cccc2sc(N3CC(OC(C)=O)C3)nc12,4.303
4,Cl.NC(=O)COc1ccc(CNCc2cc(F)ccc2F)cc1,-36.29
5,Cc1cc(C)n(CC(=O)NC(Cc2ccsc2)c2ccccn2)c(=O)n1.Cl (configuration not stated),93.95
6,O=C(O)C(F)(F)F.O=C(O)C(F)(F)F.c1cncc(O[C@H]2CC[C@H]3[C@H]2OCCN3C2CCC2)c1,-41.43
7,CCc1nnc(CN(C)c2nc(C3CCCC3)nc3c2cnn3C)o1,-3.006
8,COc1ccc(C[C@H]2CN(Cc3ccoc3)CC[C@H]2OC)cc1.O=C(O)C(F)(F)F,23.61
9,CCSCCNc1nc2c(s1)c(C)nn2C,6.366
10,Cc1cc(C(=O)N2CCN(c3nc4c(C)cccc4s3)CC2)no1,96.55
11,Cc1nnc2n1CCN(Cc1ncc(-c3ccccc3)o1)C2,-5.111
12,CSc1ccc(CN(CCO)Cc2nccn2C)cc1,-17.8
13,CCCc1cc(=O)[nH]c(SCc2ccccn2)n1,69.86
14,c1ccc(-c2nc3c(c(NCCc4c[nH]cn4)n2)CCNC3)cc1,103.9
15,O=C(O)C(F)(F)F.O=C(c1ccno1)N1CCc2ncnc(-c3ccncc3)c2CC1,1.058
16,CC1=N[C@@]2(CC[C@@H]3CN(Cc4ccc(C)cc4)C[C@@H]32)C(=O)N1CC1CC1.O=C(O)C(F)(F)F,0.8614
17,O=C(C1CCCCC1)N1C[C@@H]2CCN(c3cnccn3)C[C@@H]2C1.O=C(O)C(F)(F)F,23.71
18,Cc1nc(COCC2CN(C(N)=O)Cc3nccn3C2)cs1.O=C(O)C(F)(F)F (configuration not stated),-0.7889
19,CC(=O)N1CCCC2(C1)CN(C(=O)c1ccncc1)CCO2 (configuration not stated),-1.478
20,Cc1nc(C)n(CC2CCCN(c3ncnc4ccccc34)C2)n1 (configuration not stated),-1.971
21,Cc1ccc(CNC2CCCc3c2cnn3Cc2ccccc2)s1.Cl (configuration not stated),52.93
22,O=C1NCC2(CCCN(C(=O)Cn3nc4ccccc4n3)CC2)O1 (configuration not stated),102.6
23,Cc1nc(CN2CCCN(C(=O)COCC3CC3)CC2)cs1,36.12

row,SMILES,Percent Effect [%]
1,Cl.Cl.Cn1cc(C(=O)NCc2cncc3c2CCNC3)cn1,-18.1
2,Fc1cnc(N2CCO[C@H]3[C@H](OCCN4CCCC4)CC[C@@H]32)nc1.O=C(O)C(F)(F)F,-1.217
3,Cc1cccc(CN2CCOCC3(CCN(C4CCOCC4)C3)C2)c1.O=C(O)C(F)(F)F.O=C(O)C(F)(F)F (configuration not stated),-7.998
4,O=C(O)C(F)(F)F.O=C(c1ccco1)N1CCO[C@@H]2CN(Cc3nccs3)CC[C@@H]2C1,4.898
5,COc1ccc(CNCC2CCN(c3ccccc3OC)C2)cc1O (configuration not stated),2.532
6,O=C(Nc1ccccc1)[C@H]1C[C@@H]2CN(S(=O)(=O)c3ccccc3)C[C@H]1O2,3.672
7,c1ccc(-c2cnc(CN3CCCC3Cn3cccn3)o2)cc1 (configuration not stated),7.104
8,O=c1[nH]nc(CNCc2ccc(OC34CCCN(CC3)C4)cc2)[nH]1 (configuration not stated),-6.374
9,CN1CC[C@H]2[C@H](C[C@@H](CN3CCCC3)N2c2nccs2)C1.O=C(O)C(F)(F)F.O=C(O)C(F)(F)F.O=C(O)C(F)(F)F,17.76
10,O=C(C1CCC1)N1CCC(=O)N(C2CC2)Cc2cc(F)ccc21,39.59
11,COc1nn(C)c2c1CCCN(C(=O)c1cccc3cccnc13)C2.O=C(O)C(F)(F)F,-1.629
12,N#CC1(C(=O)NCCCNc2ccc(C(F)(F)F)cn2)CCCC1,102.8
13,Cc1c(NCc2ccc(C#N)cc2)cccc1S(=O)(=O)NC1CC1,50.41
14,CN(C)CCn1c2c(ccc1=O)CC(NCc1cnn(C)c1)CC2.O=C(O)C(F)(F)F.O=C(O)C(F)(F)F (configuration not stated),21.9
15,O=C(O)C(F)(F)F.O=C(c1ccoc1)N1CC[C@@H]2O[C@@H](COCCN3CCCC3)CC[C@@H]21,-1.941
16,CC(C)OCCCN(Cc1ccncc1)Cc1cc(F)ccc1F.Cl,-8.981
17,CN(C)CCOCc1cncc2c1CCN(C1CCOCC1)C2.O=C(O)C(F)(F)F.O=C(O)C(F)(F)F.O=C(O)C(F)(F)F,38.62
18,COc1cccc([C@H]2CN(C(C)=O)[C@@H]3CCN(Cc4ccsc4)C[C@H]23)c1.Cl,-8.302
19,Cc1noc(C)c1CS(=O)(=O)Cc1nc(C2CC2)no1,6.324
20,Cc1nc(Nc2ncc(C)s2)cc(C2CCCN2S(C)(=O)=O)n1 (configuration not stated),-9.231
21,Cn1cc(CN2CCc3c(nc(-c4ccccn4)[nH]c3=O)C2)cn1,-205.6
22,CCN1c2ccc(-c3cncn3CC(=O)NC(C)(C)C)cc2CC1C.Cl (configuration not stated),85.85
23,Cn1nnc2c1C(COCc1ccccn1)CN(Cc1ccoc1)C2.O=C(O)C(F)(F)F.O=C(O)C(F)(F)F (configuration not stated),-16.51

row,SMILES,Percent Effect [%]
1,COCCNc1ncc(-c2cccc(F)c2)c(-c2nccn2C)n1,-4.341
2,CC(C)c1ncc2c(n1)CN(Cc1nc(Cc3ccccc3)no1)CC2,21.5
3,CCc1ccsc1C(=O)N1CCN(CC(O)CC)CC1 (configuration not stated),21.24
4,CC(Nc1nc(-c2ccncc2)nc2c1CCNC2)c1ccccc1 (configuration not stated),18.8
5,O=C1CN(C(=O)c2ccc(Cl)cc2)CC(O)CN1Cc1cccs1 (configuration not stated),16.61
6,Cn1cc(N2C(=O)CC[C@@H]3[C@H]2CCN3Cc2nccs2)cn1.O=C(O)C(F)(F)F,-19.88
7,Cc1cnn(CC2CN(Cc3nc(-c4ccsc4)no3)CCO2)c1 (configuration not stated),77.9
8,CN(C)CC(=O)N1CCc2sc(C(=O)N3CCOCC3)cc21,54.7
9,c1cc(C2CCCN2CC2CC2)n[nH]1 (configuration not stated),1.213
10,CS(=O)(=O)N1CC[C@H]2OCC[C@@]2(C(=O)NCCc2ccccn2)C1.O=C(O)C(F)(F)F,-5.552
11,COCCN1CCC2(CC1)CN(C(=O)c1ccco1)CCO2.O=C(O)C(F)(F)F,-23.42
12,Cn1cnc2c1CCN(CCCc1ccccc1)C2,8.155
13,CC(C)c1nc(C2CCCN2CCc2ccccn2)no1 (configuration not stated),-39.31
14,CCc1nc(C2CCCN2CCc2ccccn2)no1 (configuration not stated),107.9
15,Cn1cc(C[C@H]2[C@H](N3CCOCC3)CCN2C(=O)c2ccco2)cn1.O=C(O)C(F)(F)F,6.591
16,CC(=O)N1N=C(c2ccccc2)OC1C(=O)NCCc1cccc(F)c1 (configuration not stated),26
17,NC(=O)NC(=O)CN1CCN(c2nccs2)CC1,-3.548
18,CCn1ccc(-c2cc(C(=O)O)n3nc(C)c(Cl)c3n2)n1,6.637
19,Cc1ccc(-c2nc(CNC(C)Cn3cccn3)cs2)o1 (configuration not stated),55.14
20,CC(C)n1c2ccccc2c2c1cc(C(=O)O)n2C(=O)N(C)C,64.45
21,O=C(CCNc1ncccn1)NCc1csc(Br)c1,2.477
22,Cc1nc(C(Cc2ccsc2)NC(=O)CCN2CCOCC2)sc1C (configuration not stated),3.097
23,Cc1cc(CNc2cncc(C(=O)N(C)C)n2)c2[nH]c(C)c(C)c2c1,-11.36

row,SMILES,Percent Effect [%]
1,CCc1cn[nH]c1C1CCN(c2cc(C)c3ccc(OC)cc3n2)CC1,-17.8
2,Cn1c(C2CC2)nc2c1CCN(CC(=O)Nc1nncs1)C2,13.67
3,CO[C@H]1COCCN(Cc2c[nH]c3ccccc23)C1,82.59
4,Cc1nc(Nc2ncc(C)s2)cc(C2CCCN2)n1.Cl (configuration not stated),6.055
5,Cc1cccc(CN2CC[C@@H]3[C@@H]2CCN3Cc2cccs2)n1.O=C(O)C(F)(F)F.O=C(O)C(F)(F)F,-14.73
6,Cc1cc(Nc2ncccn2)nc(C2CCCN(CCO)C2)n1 (configuration not stated),17.06
7,CCOc1cccc2c1OCC(=O)N(c1ccc3c(c1)OCCO3)C2,11.44
8,COCCN1CC2(CCOCC2)c2cc(NC(=O)C3CC=CC3)ccc21.O=C(O)C(F)(F)F,100.7
9,CN1CCCC(c2cccc(-c3cccc(Cl)c3)n2)C1 (configuration not stated),-13.07
10,Cc1cc(N2CCN(Cc3cn(C)nc3C)CC2)cc(C2CCNC2)n1.Cl (configuration not stated),-5.922
11,CCn1ncc2c1C(COC)CN(Cc1ccc(F)cc1)C2.O=C(O)C(F)(F)F.O=C(O)C(F)(F)F (configuration not stated),-13.12
12,CC(C)CC(=O)Nc1ccc2c(c1)ncn2CC(=O)NCCN(C)C,65.51
13,CS(=O)(=O)N[C@H]1CN(C(=O)c2cscn2)[C@@H]2CCCO[C@H]12,-7.446
14,CN(C)C(=O)c1nn(C)c2c1CN(Cc1ccc(F)cc1)C2.O=C(O)C(F)(F)F,-35.3
15,Cc1ccc(N2CCC(N3C[C@@H](CN(C)C)[C@@H](CO)C3)CC2)cc1,-10.07
16,CS(=O)(=O)NCc1cnc2n1CCN(Cc1ccccn1)CC2.O=C(O)C(F)(F)F,-38.1
17,COCCN1CCC2(CCCN(c3ncccn3)C2)C1.O=C(O)C(F)(F)F (configuration not stated),-80.98
18,O=C(NCC1CCOCC1)[C@H]1C[C@@H]2CCN(Cc3ccccc3)C[C@H]2O1.O=C(O)C(F)(F)F,-21.55
19,O=c1cc(CN2CCCC2)nc2n1CCCN(Cc1ccsc1)C2,-27.96
20,CC(=O)Nc1c(C)noc1/C=C\c1ccc(C)c(S(=O)(=O)NC2CC2)c1,14.26
21,FC(F)Oc1ccccc1CN1CCCC(c2nccn2CC2CC2)C1 (configuration not stated),23.85
22,Cc1nc2ccccc2nc1CN1CCCC1Cn1cncn1 (configuration not stated),3.442
23,O=C(NCCc1cccs1)[C@H]1CO[C@H]2CCN(C3CCC3)C[C@H]2C1.O=C(O)C(F)(F)F,6.34
